According to PubChem BioAssay AID1554 (Broad Institute, 2009):
Hit rate of the full screen: of about 300,000 compounds, about 520 (0.17%) were called active. Rule as the data show it: active = inhibition above about 50%; inconclusive = no clear call, values can overlap the other calls; inactive = below that. For the sample, actives were picked, then their nearest neighbours and some compounds at random.

Assay: PubChem AID 1554
Details: BJeLR (HRASV12) viability, CellTiter-Glo ATP luminescence, 48 h; active compounds read high; concentration not given here
For `Cn1c(Cc2cccs2)nnc1SCC(=O)Nc1ccccc1`, the inhibition was -23.8% (inactive).
With `Cc1ccc(/C=C/C(=O)Nc2ccc([N+](=O)[O-])c(NC(=O)/C=C/c3ccc(C)o3)c2)o1` the inhibition was -29.1% (inactive).
With `Cc1nnc(SC(C)C(=O)Nc2ccc(S(=O)(=O)NC3CCCCC3)cc2)s1` (stereo unspecified) the inhibition was -6.12% (inactive).
For `CC1(C)Oc2ccc3ccc(=O)oc3c2/C(=N/O)C1=O`, the inhibition was 0.973% (inactive).
For `O=C(/C=C/c1ccco1)Nc1ccc(Oc2ccccc2)cc1`, the inhibition was 66.3% (active).
For `CCCCCCCCn1c2c(c(=N)c3c1CCC3)CCCC2`, the inhibition was 24.6% (inactive).
For `CC1=C/C(=N\OS(=O)(=O)c2ccccc2)C=CC1=O`, the inhibition was 91.4% (active).
In the case of `Cc1ccc(Oc2nc(-c3ccccn3)nc3ccccc23)cc1`, the inhibition was 4.2% (inactive).
For `CC(=O)c1ccc(Oc2cc(C)nc(-n3nc(C)cc3C)n2)cc1`, the inhibition was 50.8% (active).
In the case of `O=C(Oc1ccc(-c2nc(-c3ccccn3)no2)cc1)c1ccccc1`, the inhibition was 61.8% (active).
With `N#Cc1cccc(CN2CCC(=O)N([C@H](CO)c3ccccc3)CC2)c1` the inhibition was 4.84% (inactive).
In the case of `O=C(NCc1ccccc1Cl)c1ccc2c(=O)n(CC3CCCO3)c(=S)[nH]c2c1` (stereo unspecified), the inhibition was 9.1% (inactive).
With `O=C(NCc1ccc2c(c1)OCO2)c1sccc1Br` the inhibition was -9.24% (inactive).
For `O=C1CC(N2CCN(C(c3ccccc3)c3ccccc3)CC2)C(=O)N1` (stereo unspecified), the inhibition was -3.58% (inactive).
For `CC(C)(C)c1ccc(/C=C2\SC(=O)N=C2N)cc1`, the inhibition was -2.23% (inactive).
With `Cc1ccc2[nH]c(=O)c(CN3CCCCC3)c(-c3ccccc3)c2c1` the inhibition was 4.95% (inactive).
For `CCCn1c(=N)n(CC(=O)c2ccc(Cl)c(Cl)c2)c2ccccc21`, the inhibition was 3.45% (inactive).
For `CC12CCC(C(=O)N(CCC#N)CCC#N)(CC1=O)C2(C)C` (stereo unspecified), the inhibition was -15.4% (inactive).
For `CC(=O)N1CCN(c2ccc(NCc3ccc(C(C)C)cc3)cc2)CC1`, the inhibition was -2.24% (inactive).
For `CC(C)n1c(-c2ccncc2)n[nH]c1=S`, the inhibition was -1.2% (inactive).
With `CC1CCCC(N2CCN(C(=O)c3ccc(F)cc3)CC2)C1` (stereo unspecified) the inhibition was -5.87% (inactive).
With `CC1COc2ccccc2N1S(=O)(=O)c1ccccc1` (stereo unspecified) the inhibition was -0.313% (inactive).
For `O=C(c1cccc(F)c1)N1CCC(O)(c2cccnc2)CC1`, the inhibition was 1.27% (inactive).
For `COc1cc(NS(=O)(=O)c2ccc(NC(=O)CN3C(=O)c4ccccc4C3=O)cc2)ncn1`, the inhibition was -1.96% (inactive).
With `CC(C)(C)OC(=O)NC(Cc1ccccc1)C(=O)NC(CSC1CCCCO1)C(=O)NN` (stereo unspecified) the inhibition was 10.4% (inactive).
In the case of `Cc1cccc(-n2ncc(C#N)c2-n2cccc2)c1`, the inhibition was -4.28% (inactive).
